The values below come from PMC4336329 (PLoS ONE, 2015).

The whole screen tested about 310,000 compounds, of which about 14,000 (4.5%) showed an effect of 50% or more. The effect is printed as a negative number. This excerpt belongs to a sample that is enriched for strong results.
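Further: peak tail current of the secondary pulse compared with the same well before compound.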

This assay deals with human ether-à-go-go-related gene (hERG) potassium channel (human, UniProt Q12809). In words: primary screen, population patch clamp on CHO cells stably expressing hERG; higher = less effect of the substance.
Chain of human ether-à-go-go-related gene (hERG) potassium channel (Q12809 whole entry, looked up): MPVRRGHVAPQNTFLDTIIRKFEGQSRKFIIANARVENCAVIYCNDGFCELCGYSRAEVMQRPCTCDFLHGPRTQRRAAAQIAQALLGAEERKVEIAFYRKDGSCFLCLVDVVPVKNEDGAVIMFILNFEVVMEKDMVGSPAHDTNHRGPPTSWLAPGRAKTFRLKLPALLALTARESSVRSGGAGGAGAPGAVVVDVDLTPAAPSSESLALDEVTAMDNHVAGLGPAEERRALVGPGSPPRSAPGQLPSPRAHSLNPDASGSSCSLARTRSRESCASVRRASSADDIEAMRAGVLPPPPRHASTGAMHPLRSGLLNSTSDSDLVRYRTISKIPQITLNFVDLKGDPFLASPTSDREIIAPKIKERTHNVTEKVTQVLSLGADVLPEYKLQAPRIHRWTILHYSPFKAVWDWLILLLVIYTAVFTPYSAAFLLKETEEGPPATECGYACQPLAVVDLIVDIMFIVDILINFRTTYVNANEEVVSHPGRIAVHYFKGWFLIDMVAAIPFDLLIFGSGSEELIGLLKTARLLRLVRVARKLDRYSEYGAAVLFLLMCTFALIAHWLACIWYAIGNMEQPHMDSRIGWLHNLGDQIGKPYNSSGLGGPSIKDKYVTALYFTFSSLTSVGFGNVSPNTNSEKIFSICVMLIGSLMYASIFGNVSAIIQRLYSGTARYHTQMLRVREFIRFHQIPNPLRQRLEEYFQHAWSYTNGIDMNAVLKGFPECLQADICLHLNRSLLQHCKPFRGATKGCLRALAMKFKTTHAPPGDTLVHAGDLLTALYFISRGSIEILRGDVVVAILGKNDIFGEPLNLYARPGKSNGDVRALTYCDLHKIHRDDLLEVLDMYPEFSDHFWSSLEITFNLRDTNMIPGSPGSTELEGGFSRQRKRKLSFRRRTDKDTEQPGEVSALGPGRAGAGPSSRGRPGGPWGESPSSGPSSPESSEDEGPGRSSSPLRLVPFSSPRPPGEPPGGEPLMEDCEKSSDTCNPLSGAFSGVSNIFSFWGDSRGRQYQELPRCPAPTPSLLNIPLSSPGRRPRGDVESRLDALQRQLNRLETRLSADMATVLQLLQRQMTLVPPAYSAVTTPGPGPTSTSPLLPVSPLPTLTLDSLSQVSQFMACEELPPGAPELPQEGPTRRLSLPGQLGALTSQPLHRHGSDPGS
For `Cc1cccc(NC(=O)NC2CC3CCC(C2)N3Cc2ccco2)c1` (centres unmarked), the “hERG current change (%, negative = inhibition) at 10uM” value was -2.61%.

As to `CCCN(CC1CC1)C(=O)COC(=O)c1oc2ccc(OCC)cc2c1C`, the “hERG current change (%, negative = inhibition) at 10uM” value is -27.8%.

Turning to `CN1C(=O)c2ccc(NC(=O)CCS(=O)(=O)c3ccccc3)cc2C1=O`, the “hERG current change (%, negative = inhibition) at 10uM” value is -3.01%.

Consider `O=c1c2c(-c3ccc([N+](=O)[O-])cc3)csc2nc2n1CCCCC2`, for which the “hERG current change (%, negative = inhibition) at 10uM” value worked out at -34.6%.

`Cc1ccc(NC(=O)/C(=C\c2cccnc2)NC(=O)c2ccccc2)cc1`: the “hERG current change (%, negative = inhibition) at 10uM” value is reported as -46%.

As for `COc1cc(CN2CCCC(CO)(Cc3ccccc3)C2)ccc1O` (centres unmarked), the “hERG current change (%, negative = inhibition) at 10uM” value turned out to be -17.6%.

As to `c1cncc(-c2nc(N3CCCCCC3)c3ccccc3n2)c1`, the “hERG current change (%, negative = inhibition) at 10uM” value is on record as -92.9%.

As for `COc1ccc(CN(C)C(=O)C2CCN(C(=O)Nc3ccccc3)CC2)cc1OC`, the “hERG current change (%, negative = inhibition) at 10uM” value was -1.53%.

Regarding `COc1ccccc1C(=O)NCC(=O)NNC(=O)C1COc2ccccc2O1` (centres unmarked), the “hERG current change (%, negative = inhibition) at 10uM” value was determined as 2.49%.

`COc1ccc(NC(=S)N(CCCN2CCOCC2)Cc2ccco2)cc1`: the “hERG current change (%, negative = inhibition) at 10uM” value is -7.89%.

On to `COc1cc([N+](=O)[O-])ccc1NC(=O)CN1CCOCC1`, for which the “hERG current change (%, negative = inhibition) at 10uM” value worked out at 9.44%.

For the compound `O=C(Nc1nc2ccc(S(=O)(=O)N3CCCC3)cc2s1)C1CCCCC1`, the “hERG current change (%, negative = inhibition) at 10uM” value is on record as 4.81%.

Turning to `O=C(NCc1cccnc1)c1cccnc1-c1nc2ccccc2s1`, the “hERG current change (%, negative = inhibition) at 10uM” value is reported as -14%.

As for `Cc1c(C(=O)NCc2ccccc2)cnn1-c1ccccc1`, the “hERG current change (%, negative = inhibition) at 10uM” value is recorded as -2.6%.

`Cc1ccc2cc3cc(C(=O)NCc4ccco4)oc3nc2c1`: the “hERG current change (%, negative = inhibition) at 10uM” value is on record as -1.21%.

With `O=C1CS/C(=N\c2ccccn2)N1C1CCCCC1`, the “hERG current change (%, negative = inhibition) at 10uM” value was 13.7%.

On to `CCn1cc(C(=O)N2CCN(c3ccccn3)CC2)c2cc(OC)c(OC)cc2c1=O`, for which the “hERG current change (%, negative = inhibition) at 10uM” value is reported as -14.4%.

Consider `COc1ccc(Oc2ncccc2[N+](=O)[O-])cc1`, for which the “hERG current change (%, negative = inhibition) at 10uM” value is given as 6.57%.

On to `Cc1cc(C(=O)CCl)c(C)n1Cc1ccco1`, for which the “hERG current change (%, negative = inhibition) at 10uM” value is given as 3.06%.

`COc1cc(/C=N/NC(=O)CNC(=O)c2ccc3c(c2)OCCO3)ccc1O`: the “hERG current change (%, negative = inhibition) at 10uM” value is reported as 1.98%.

`CC(C)c1ccc(NC(=O)CNCC(c2ccccc2)N(C)C)cc1` (centres unmarked): the “hERG current change (%, negative = inhibition) at 10uM” value is on record as -27.6%.

As to `CC(C)(C)OC(=O)N[C@H](Cc1ccccc1)C(=O)N1CCC(C(=O)O)CC1`, the “hERG current change (%, negative = inhibition) at 10uM” value is recorded as 9.08%.

Regarding `CN(c1ccc(C(=O)NCc2ccncc2)cc1)S(=O)(=O)c1ccc(Cl)cc1`, the “hERG current change (%, negative = inhibition) at 10uM” value was -52.1%.

`Cn1c(Cn2nnc3ccccc32)nnc1SCC(=O)N1c2ccccc2Sc2ccccc21`: the “hERG current change (%, negative = inhibition) at 10uM” value is listed as -22.1%.

Consider `CCCC(=O)Nc1sc2c(c1C#N)CCCCC2`, for which the “hERG current change (%, negative = inhibition) at 10uM” value was -50.6%.

Take `CCN(CC)CCC(c1ccc(N(C)C)cc1)c1c(OC)cc(OC)c2c(-c3ccccc3)cc(=O)oc12` (centres unmarked): the “hERG current change (%, negative = inhibition) at 10uM” value came out at -24.5%.

For the compound `COc1ccc(C(CNC(=O)c2cccc(Br)c2)N2CCCC2)cc1` (centres unmarked), the “hERG current change (%, negative = inhibition) at 10uM” value is -31.6%.

On to `Cc1ccc(N2CC(C(=O)N/N=C/c3cccc([N+](=O)[O-])c3)CC2=O)cc1` (centres unmarked), for which the “hERG current change (%, negative = inhibition) at 10uM” value is listed as -22.2%.

As for `O=C(CCNC(=O)c1ccc(Br)cc1)Nc1cccc(S(=O)(=O)N2CCCCCC2)c1`, the “hERG current change (%, negative = inhibition) at 10uM” value is recorded as -34.1%.

As for `Cc1ccc(C(C)C)c(OCC(=O)N2CCN(CC(=O)N3CCOCC3)CC2)c1`, the “hERG current change (%, negative = inhibition) at 10uM” value is reported as 1.81%.

For `CN(C)CC1CCCCC1OC(=O)c1ccc(S(=O)(=O)N(C)c2ccccc2)cc1` (centres unmarked), the “hERG current change (%, negative = inhibition) at 10uM” value is reported as 17.8%.

For the compound `CCOC(=O)c1c(NC(=O)c2cccc(N3C(=O)CCC3=O)c2)sc(C)c1C`, the “hERG current change (%, negative = inhibition) at 10uM” value is given as 5.4%.

Consider `O=C(Nc1ccc(-n2cnnn2)cc1)C1CCCN1C(=O)NC1CCCCC1` (centres unmarked), for which the “hERG current change (%, negative = inhibition) at 10uM” value is listed as -63.3%.

`CC(CCc1ccccc1)NCC(O)c1cccc([N+](=O)[O-])c1.Cl` (centres unmarked): the “hERG current change (%, negative = inhibition) at 10uM” value is -56.2%.

For the compound `O=C(COc1ccc(-c2ccccc2)cc1)N1CCCC1`, the “hERG current change (%, negative = inhibition) at 10uM” value was -54.5%.

As for `CCOc1ccc(S(=O)(=O)N(CC)CC(=O)NCc2ccncc2)cc1`, the “hERG current change (%, negative = inhibition) at 10uM” value is -13.2%.

On to `CC(Cc1ccccc1)NC(=O)/C=C/c1ccc([N+](=O)[O-])cc1` (centres unmarked), for which the “hERG current change (%, negative = inhibition) at 10uM” value is -51.7%.

For the compound `COc1cccc(NC(=O)CN(C)C(=O)CC(NC(=O)c2ccccc2Cl)c2ccccc2)c1` (centres unmarked), the “hERG current change (%, negative = inhibition) at 10uM” value came to -49.7%.

Take `CC(C)(C)NC(=O)c1ccc2c3c(cccc13)CC2`: the “hERG current change (%, negative = inhibition) at 10uM” value is given as -51.4%.

Take `OC(COCc1ccccc1)CN1CCN(c2ccccc2)CC1` (centres unmarked): the “hERG current change (%, negative = inhibition) at 10uM” value turned out to be -45.2%.

In the case of `Cc1cc(C(=O)N(Cc2nnc(-c3ccc(Cl)cc3)o2)C(C)C)c2ccccc2n1`, the “hERG current change (%, negative = inhibition) at 10uM” value is listed as -58.5%.

Turning to `COc1ccc2sc(N(CCCN(C)C)C(=O)c3ccc(S(=O)(=O)N4CCc5ccccc5C4)cc3)nc2c1.Cl`, the “hERG current change (%, negative = inhibition) at 10uM” value is recorded as -6.59%.

On to `C=CCn1c(SCC(=O)OCC)nc2cc(C(=O)NCc3ccco3)ccc2c1=O`, for which the “hERG current change (%, negative = inhibition) at 10uM” value was -17.6%.

For `CCN(CC(=O)NCc1ccc(F)cc1)C(=O)CCNS(=O)(=O)c1cccc(C)c1`, the “hERG current change (%, negative = inhibition) at 10uM” value is recorded as -51.9%.

Take `CCC(=O)C(C#N)(c1ccc(OC)c(OC)c1)C(C)C` (centres unmarked): the “hERG current change (%, negative = inhibition) at 10uM” value was found to be -7.65%.

For `CCn1cnc2c(oc3ccccc32)c1=O`, the “hERG current change (%, negative = inhibition) at 10uM” value was 18.3%.

`COCCNC(=O)/C(C#N)=C/c1ccc(O)cc1`: the “hERG current change (%, negative = inhibition) at 10uM” value was 10.6%.

As for `CN1CCN(C(=O)CCCOc2cc(=O)n(C)c3ccccc23)CC1`, the “hERG current change (%, negative = inhibition) at 10uM” value is 0.874%.

As for `COc1cc(C)nc(N2CCCC(C(=O)Nc3cc(Cl)ccc3OC)C2)n1` (centres unmarked), the “hERG current change (%, negative = inhibition) at 10uM” value stood at 9.96%.

Regarding `CN(C)CCCNC(=O)/C(=C\c1ccc(-c2ccc(Br)cc2)o1)NC(=O)c1ccccc1`, the “hERG current change (%, negative = inhibition) at 10uM” value is -75.1%.

On to `CSc1ccc(CNC2CN3CCC2CC3)cc1.Cl` (centres unmarked), for which the “hERG current change (%, negative = inhibition) at 10uM” value is listed as -10.7%.

Turning to `C=CCn1c(=O)n(C(=O)OCC)c2cc(Br)ccc21`, the “hERG current change (%, negative = inhibition) at 10uM” value is -50.2%.

With `Cc1cc(C(=O)N/N=C/c2cccc([N+](=O)[O-])c2)c(C)n1-c1ccccc1`, the “hERG current change (%, negative = inhibition) at 10uM” value was 8.8%.

`COc1cccc(NC(=O)c2cn(C)c(=O)c3cc(OC)c(OC)cc23)c1`: the “hERG current change (%, negative = inhibition) at 10uM” value turned out to be 6.54%.

As for `Cc1ccc(C(=O)N/C(=C\c2ccco2)C(=O)NCCCN2CCOCC2)cc1C`, the “hERG current change (%, negative = inhibition) at 10uM” value is given as -12.7%.

For the compound `O=C(Cc1ccc(S(=O)(=O)N2CCCC2)s1)N1CCOCC1`, the “hERG current change (%, negative = inhibition) at 10uM” value came out at -0.493%.

As to `CC(C)Cc1ccc(CN2CCCC(NC(=O)CCN3CCCO3)C2)cc1` (centres unmarked), the “hERG current change (%, negative = inhibition) at 10uM” value is reported as -43.4%.

For the compound `CCOCc1nnc(NC(=O)c2cc(C(=O)OC)cc([N+](=O)[O-])c2)s1`, the “hERG current change (%, negative = inhibition) at 10uM” value is 21.3%.

Regarding `CN1CCN(C(=O)c2ccc3c(c2)N(Cc2ccccc2F)C(=O)c2ccccc2S3=O)CC1` (centres unmarked), the “hERG current change (%, negative = inhibition) at 10uM” value was 5.05%.

`CN(CCOc1ccc(Cl)cc1)CC(=O)Nc1ccc(OC(F)F)cc1`: the “hERG current change (%, negative = inhibition) at 10uM” value is given as -71.4%.

As for `C/C(=N\NC(=O)CSc1nc(C)cc(C)n1)c1ccc([N+](=O)[O-])cc1`, the “hERG current change (%, negative = inhibition) at 10uM” value was -10.8%.

As for `Cn1c(=O)c2c(nc(CN3CCN(c4ccc(F)cc4)CC3)n2Cc2ccccc2F)n(C)c1=O`, the “hERG current change (%, negative = inhibition) at 10uM” value is reported as -6.93%.
